Only some compounds are listed: those with a hit (about 31% of all), similar ones and a draw of the others.
CYP2C19 inh: blocks human cytochrome P450 2C19; CYP2C19 Supersomes, luciferin-H EGE luminescence, 30 min; 21% of 96,000 active; inhibition, % at 5 µM;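 active means CYP2C19 inhibition above a set limit at 5 µM in the primary screen, cut at about 50% in these data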
CYP2C9 act: increases human cytochrome P450 2C9 activity | P11712 | recombinant CYP2C9, luciferin-H conversion, luminescence; stronger effect = higher value; factor 1 = untreated enzyme, 0 = blocked | activation factor at 5 µM | 1.4% of 96,000 active | AID 1024;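 active means activation factor of 2 or more for CYP2C9 at a 5 µM dose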
Target sequence (P11712 whole entry, looked up): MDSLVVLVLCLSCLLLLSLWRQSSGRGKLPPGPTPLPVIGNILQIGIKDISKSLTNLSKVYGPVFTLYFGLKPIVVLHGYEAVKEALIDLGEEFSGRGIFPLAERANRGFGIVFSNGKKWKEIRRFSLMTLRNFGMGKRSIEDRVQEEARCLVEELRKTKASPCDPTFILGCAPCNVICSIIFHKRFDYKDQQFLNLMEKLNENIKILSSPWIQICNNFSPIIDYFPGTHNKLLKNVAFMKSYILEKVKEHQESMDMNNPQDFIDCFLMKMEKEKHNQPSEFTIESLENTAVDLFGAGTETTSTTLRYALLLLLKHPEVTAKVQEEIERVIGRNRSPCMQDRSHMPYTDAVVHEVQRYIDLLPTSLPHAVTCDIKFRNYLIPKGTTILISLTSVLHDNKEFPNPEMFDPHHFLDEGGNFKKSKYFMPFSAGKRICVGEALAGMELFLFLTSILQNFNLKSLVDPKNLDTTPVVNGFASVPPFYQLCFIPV
PLAP act: activators of human placental alkaline phosphatase; activation fold at 20 µM; 1.2% of 96,000 active; purified PLAP enzyme, luminescent substrate read-out; stronger effect = higher value; in the data active means activation fold above about 2
CYP2C9 inh: blocks human cytochrome P450 2C9; 20% of 96,000 active; CYP2C9 Supersomes, luciferin-H conversion, luminescence; AID 777; P11712; inhibition, % at 5 µM;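 active means blocking of liver enzyme CYP2C9 beyond about 50% at 5 µM, limit read from the data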
CYP2C19 activ: activators of human cytochrome P450 2C19 | recombinant CYP2C19, luciferin-H EGE luminescence; stronger effect = higher value; 0 = fully inhibited enzyme, 1 = untreated enzyme | activation factor at 5 µM | 96,000 tested, under 10 active | AID 1025;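 active means activation factor of at least 2 at 5 µM in the primary screen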
Numbers stand for hits; . = inactive.

SMILES | CYP2C19 inh | CYP2C9 act | PLAP act | CYP2C9 inh | CYP2C19 activ
CCCOc1cccc(NC(=O)c2cc(C)oc2C)c1 | . | . | . | . | .
CC(C)=C1SC(N2CCN(Cc3ccccc3)CC2)=NC1=O | 57 | . | . | . | .
O=C(Cn1cnc2c(cnn2-c2ccc(Cl)cc2)c1=O)NCCc1ccccc1 | . | . | . | . | .
Cc1ccc(C(=O)NCCn2cc(SCC(=O)Nc3nnc(C)s3)c3ccccc32)cc1 | 60.0 | . | . | 79.5 | .
OC(COCc1ccc2c(c1)OCO2)CN1CCN(Cc2ccccc2)CC1 (centres undefined) | . | . | . | . | .
COc1ccc(C2(O)CCN(C(=O)Cc3cccnc3)CC2)cc1 | 58 | . | . | . | .
CCOc1ccccc1NC(=O)CN(c1cc(C)cc(C)c1)S(=O)(=O)c1c(C)noc1C | . | . | . | . | .
COc1ccccc1C(=O)Nc1ccc2c(c1)OCCO2 | . | 2.1 | . | . | .
COc1ccc(C2C3=C(CC(C)(C)CC3=O)Oc3ncn(CCO)c(=N)c32)cc1OC (centres undefined) | . | . | . | . | .
CC(NC(=O)CCl)c1ccc(Cl)c(Cl)c1 (centres undefined) | 86 | . | . | . | .
O=C(CCc1ccc(S(=O)(=O)NC2CCCCC2)cc1)N(Cc1ccccc1)Cc1ccccc1 | 69.5 | . | . | 88.0 | .
CC(C)CC(NC(=O)C1CCC(C)CC1)C(=O)N1CCN(c2ccccn2)CC1 (centres undefined) | 81 | . | . | 62 | .
CC(C)COC(=O)c1ccc(NC(=O)C2C3CCC(C3)C2C(=O)O)cc1 (centres undefined) | . | . | . | . | .
Cc1nc(CNS(=O)(=O)c2ccc3c(c2)CCCC3)cs1 | . | 2.4 | . | . | .
CCOC(=O)CN1C(=O)C(O)(CC(=O)c2ccco2)c2ccccc21 (centres undefined) | . | . | . | . | .
Cc1csc(SCC(=O)NC(=O)NCc2ccccc2)n1 | . | . | . | . | .
COCCn1c(SCc2ccc(C(=O)OC)o2)nc2cc(Cl)ccc2c1=O | 94 | . | . | 93 | .
O=C(Nc1ccccc1F)NC1CCN(Cc2nnnn2Cc2ccc(F)cc2)CC1 | . | . | . | . | .
COc1ccc(N2CCN(C(=O)NC34CC5CC(CC(C5)C3)C4)CC2)cc1 | 63 | . | . | 59 | .
COc1ccc(NC(=O)C2CCCCN2S(=O)(=O)c2ccc(F)cc2)cc1 (centres undefined) | 68 | . | . | . | .
NC(=O)c1ccc(-n2nnnc2SCc2ccccc2)cc1 | 87 | . | . | . | .
COc1cc(C)nc(NS(=O)(=O)c2ccccc2)n1 | . | . | . | . | .
O=C(c1ccco1)N1CCN(c2ncnc3c2[nH]c2ccccc23)CC1 | 67 | . | . | . | .
Cc1ccc(CNC(=O)CCCn2c(=O)[nH]c3ccccc3c2=O)cc1 | . | . | . | . | .
O=C(NCC(=O)N(c1cccc(F)c1)C(C(=O)NCC1CCCO1)c1ccccc1)c1ccco1 (centres undefined) | . | . | . | . | .
SMILES | CYP2C19 inh | CYP2C9 act | PLAP act | CYP2C9 inh | CYP2C19 activ
COc1cc(C(=O)NCCC(=O)NCCCN2CCCCC2)cc(OC)c1OC | . | . | . | . | .
COC(=O)c1cnc(SC)nc1C | . | . | . | . | .
O=C(NCc1ccco1)c1ccc(=O)oc1 | . | . | . | . | .
N#CC(C#N)=c1ccc2c(c1)N1C3=C(CCCC3)CC3CCCCC31N=2 (centres undefined) | 90 | . | . | 98 | .
O=C(Nc1cccc(C(F)(F)F)c1)C1CCCN1S(=O)(=O)c1cccc2cccnc12 (centres undefined) | . | . | . | . | .
Cc1ccc(C)c(S(=O)(=O)N2CCN(CC(=O)NC(=O)NCc3ccccc3)CC2)c1 | . | 2.2 | . | . | .
O=C(CSc1nn(-c2ccccc2)c(=S)s1)Nn1cnnc1 | 64.4 | . | . | 98.1 | .
Cc1ccc(S(=O)(=O)CCc2nc3ccccc3n2CCC#N)cc1 | 51.1 | . | . | . | .
O=C(Nc1nnc(-c2ccccc2Cl)o1)c1cccnc1 | . | . | . | 82 | .
COc1ccc(S(=O)(=O)N2CCC(C(=O)Nc3ccccc3C)CC2)c2cccnc12 | 63 | . | . | . | .
CC(C)N1C(=O)CCC1C(=O)N1CCCc2ccccc21 (centres undefined) | . | . | . | . | .
O=C(OCc1csc(-c2ccccc2)n1)c1cccs1 | . | . | . | . | .
COc1cccc2c(=O)c(SC(F)(F)C(F)C(F)(F)F)c(C)[nH]c12 (centres undefined) | . | . | . | . | .
COc1ccccc1N1CCN(C(=O)c2c(-c3ccccc3)noc2C)CC1 | 55 | . | . | . | .
O=C(Nc1ccccc1)N1CCN(Cc2ccc3c(c2)OCO3)CC1 | . | . | . | . | .
Cc1cc(C)c2c(c1)NC(=O)C2(O)CC(=O)c1cccs1 (centres undefined) | 54 | . | . | . | .
COc1ccc(-n2c(C)cc(C(=O)NC3CCCCC3)c2C)cc1 | . | . | . | . | .
COc1ccccc1CN(Cc1nc2ccccc2c(=O)[nH]1)C(=O)Nc1cccc(C)c1 | 67.3 | . | . | 56.7 | .
Cc1ccc(NS(=O)(=O)c2cccc(C(=O)O)c2)c(C)c1 | . | . | . | . | .
COc1ccccc1NC(=O)COC(=O)CNC(=O)c1ccc(OC)c(OC)c1 | . | . | . | . | .
O=C(NCc1ccco1)Nc1ccc(Br)cc1 | 63.6 | . | . | 63.9 | .
COc1ccc(Cc2nnc(SCC(=O)N3CCc4ccccc4C3)o2)cc1 | . | . | . | . | .
FC(F)(F)c1nc(N2CCN(c3ccccc3)CC2)nc2c1CCCCC2 | . | . | . | . | .
O=C(O)c1cn[nH]c1-n1cnnn1 | . | . | . | . | .
CCn1c(SCC(=O)Nc2cc(OC)ccc2OC)nnc1C1CCCCC1 | 69.0 | . | . | . | .
SMILES | CYP2C19 inh | CYP2C9 act | PLAP act | CYP2C9 inh | CYP2C19 activ
CCOc1ccc(NC(=O)C2CC=CCC2C(=O)O)cc1 (centres undefined) | . | . | . | . | .
CN1C(=O)C(O)(CC(=O)c2ccccc2O)c2cc(Br)ccc21 (centres undefined) | 97 | . | . | 92 | .
COc1ccc(CC(=O)NC(CC(=O)O)c2ccc(OC)cc2)cc1 (centres undefined) | . | . | . | . | .
Cc1ccc(C)c(N2CCN(C(=O)CC3Sc4ccccc4NC3=O)CC2)c1 (centres undefined) | 71.0 | . | . | 50.9 | .
CCCCNC(=O)c1cc2c(=O)n3cccc(C)c3nc2n(Cc2ccncc2)c1=N | 65 | . | . | . | .
O=C(COC(=O)c1n[nH]c2ccccc12)NC(=O)NC1CCCC1 | . | . | . | . | .
CN(C(=O)COc1cccc(Br)c1)C1CCS(=O)(=O)C1 (centres undefined) | . | . | . | . | .
CC(C)N1CC(C(=O)O)CC1=O (centres undefined) | . | . | . | . | .
COC(=O)CCC(=O)Nc1sc(C)c(C)c1C(N)=O | . | . | . | . | .
Cc1ncsc1C(=O)NCc1ccc(N2CCCC2=O)cc1 | . | . | . | . | .
COc1cccc(NC(=O)C2CCCN(S(=O)(=O)c3cccc4nsnc34)C2)c1 (centres undefined) | 50.2 | . | . | 67.1 | .
COc1ccccc1NC(=O)CSc1nnc(-c2ccoc2C)n1CC1CCCO1 (centres undefined) | . | . | . | . | .
Cc1cccc(C)c1NC(=S)N/N=C/c1ccc(OCCC(C)C)cc1 | . | . | . | 62 | .

Compound activity (PubChem)
